IMPase cell inh = qHTS Assay for Identifying the Cell-Membrane Permeable IMPase Inhibitors; 120,000 tested, under 10 active; CHO-M1 cells, IP1 accumulation, HTRF TR-FRET ratio; Inositol monophosphatase 1 (Rattus norvegicus), P97697; inhibition (IP1 accumulation), % at 46.1 µM; active = well fitted curve in the direction sought with a large enough effect in the signal ratio, not every such curve was filed as active; inconclusive = small, poorly fitted or top-dose-only effect, or a change in a side signal; inactive = no such curve, though single readings can be large or run the other way; the % refers to the signal ratio;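 also: cells stimulated with carbachol in lithium chloride buffer; plate controls were DMSO basal wells for no effect and reference inhibitor wells for full effect; higher means more IMPase inhibition seen as more IP1 and lower FRET ratio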
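CHO-M1 cells (CHO stably expressing M1 receptor), compound up to 46 uM final, stimulated with carbachol (50 uM as added) in buffer with 50mM LiCl, pH 7.4, 30 min at 37C. Cytosolic IP1 read by TR-FRET; AC50 from Hill fits.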
HPGD block = qHTS Assay for Inhibitors of HPGD (15-Hydroxyprostaglandin Dehydrogenase); purified HPGD, NADH fluorescence kinetic, PGE2 substrate; 150,000 compounds, 4.3% hits; Potency, µM, inactives show at the top dose activity change, negative = inhibition, actives largely listed as inhibitors; active = well fitted inhibition curve with a large enough effect, not every such curve was filed as active; inconclusive = small, poorly fitted or top-dose-only effect, or another doubt; inactive = no such curve, though single readings can be large or run the other way; also: potency is read from the fitted curve at half-maximal effect
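20 nM HPGD preincubated 15 min at room temperature with compound in 50 mM Tris-HCl pH 8, 0.01% Tween 20. Started with 1 mM NAD+ and 30 uM prostaglandin E2; NADH fluorescence (360/450 nm) read 5 times over 30-s intervals, last minus first.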
PNC assembly inh = High Content Assay for Compounds that inhibit the Assembly of the Perinucleolar Compartment; AID 2417, 2010; PC3M PTB-GFP, PNC prevalence imaging, 16 h; hits give low values; 140,000 compounds, 3.1% hits; activity change (PNC), negative = inhibition, % at 10 µM;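 active = readout at or below -70, meaning at least 70% loss of cells showing the perinucleolar compartment, a nuclear body marking cancer cells; inconclusive = readout between -30 and a set limit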;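 also: plate controls were DMSO wells for no effect and camptothecin positive control wells for full effect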
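Compounds are pinned in duplicate onto adhered PC3M cells stably expressing GFP-tagged PTB and incubated 16 h at 37 C. Cells are then fixed, nuclei stained with Hoechst, and PNC-positive cells counted.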
IMPase Li inh = qHTS Assay for Identifying the Cell-Membrane Permeable IMPase Inhibitors: Potentiation with Lithium. Potency, µM (highest dose often 59.4 µM), without a hit: at the highest dose activity, negative = IMPase inhibition, most hits filed as inhibitors. CHO-M1 cells, IP1 TR-FRET (IP-One), carbachol + lithium. 210,000 compounds, 0.35% hits;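 also: IP1 builds up when IMPase is blocked and the TR-FRET signal falls; potency is read from the fitted curve at half-maximal effect; plate controls were basal vehicle for no effect and high inhibitor control for full effect; nearly all actives have a fitted effect of over 50% in size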
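Concentration–response in CHO-M1 cells, lithium-potentiated; 30 min at 37C. IP1 detected by competitive TR-FRET after 10 min lysis at RT. Hill-fitted AC50.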
ALDH1A1 block = qHTS Assay for Inhibitors of Aldehyde Dehydrogenase 1 (ALDH1A1); Aldehyde dehydrogenase 1A1 (Homo sapiens), P00352; Purified ALDH1A1, NADH fluorescence, propionaldehyde substrate; Potency, µM (titrated, usually from 75.3 µM), inactives show top-dose activity, negative = inhibition, most hits filed as inhibitors; 220,000 compounds, 7.3% hits; AID 1030, 2008; active = well fitted inhibition curve with a large enough effect, not every such curve was filed as active; inconclusive = small, poorly fitted or top-dose-only effect, or another doubt; inactive = no such curve, though single readings can be large or run the other way;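 also: potency is read from the fitted curve at half-maximal effect; plate controls were no enzyme wells and a reference inhibitor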
ALOX12 inhib = qHTS Assay for Inhibitors of 12-hLO (12-human lipoxygenase). AID 1452, 2008. 150,000 compounds, 0.12% hits. Polyunsaturated fatty acid lipoxygenase ALOX12 (Homo sapiens), P18054. purified 12-hLO, xylenol orange hydroperoxide absorbance. Potency, µM (series often up to 57.1 µM), for the others: at the top dose activity change, negative = inhibition, usual class: inhibitors; also: potency is read from the fitted curve at half-maximal effect; nearly all actives have a fitted effect of over 55% in size
Target sequence (P18054 whole entry, looked up): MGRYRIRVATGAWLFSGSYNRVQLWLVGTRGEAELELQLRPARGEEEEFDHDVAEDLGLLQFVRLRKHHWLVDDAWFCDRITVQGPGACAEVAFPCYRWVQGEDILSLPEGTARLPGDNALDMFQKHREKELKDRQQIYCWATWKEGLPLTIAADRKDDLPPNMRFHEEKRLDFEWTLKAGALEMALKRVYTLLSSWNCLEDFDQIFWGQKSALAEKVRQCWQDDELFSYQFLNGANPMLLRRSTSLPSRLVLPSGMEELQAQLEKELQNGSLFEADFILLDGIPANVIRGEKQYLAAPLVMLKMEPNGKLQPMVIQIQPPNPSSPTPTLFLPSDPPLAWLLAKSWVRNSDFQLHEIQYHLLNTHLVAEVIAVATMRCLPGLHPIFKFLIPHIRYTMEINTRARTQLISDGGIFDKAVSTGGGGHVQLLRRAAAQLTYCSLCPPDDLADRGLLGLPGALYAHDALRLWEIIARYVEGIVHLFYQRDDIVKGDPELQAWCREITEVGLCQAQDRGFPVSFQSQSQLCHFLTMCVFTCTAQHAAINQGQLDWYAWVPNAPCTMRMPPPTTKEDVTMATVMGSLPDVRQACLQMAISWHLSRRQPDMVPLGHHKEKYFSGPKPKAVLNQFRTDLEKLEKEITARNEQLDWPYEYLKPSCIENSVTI
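Purified human 12hLO (150 nM), preincubated 15 min with compound, then 40 uM arachidonic acid for 30 min, room temperature, Hepes pH 7.0 with 0.01% Triton X-100. Hydroperoxide detected by ferrous iron/xylenol orange; 573/405 nm absorbance ratio gives reaction progress.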
* hit, by the source's call; ? = inconclusive; / = no result given; [ ] = another dose, or the depositor's remark. This is a sample that favours compounds with a hit; in the whole collection about 11% have one here. Unless noted, calls follow the shape of the dose curve; as a rule, active = well fitted curve in the direction sought with a large enough effect; inconclusive = small, poorly fitted or top-dose-only effect, or another doubt; inactive = no such curve, though single readings can be large; an effect the other way counts as inactive or inconclusive. Unless noted, % is scaled to controls: 0 for no effect and ±100 for the full control effect.

SMILES	IMPase cell inh	HPGD block	PNC assembly inh	IMPase Li inh	ALDH1A1 block	ALOX12 inhib
O=C(NCC(c1cccs1)N1CCOCC1)c1ccc(Cl)s1 (stereo not drawn)	-6	-9%	?	-4%[38.3 µM]	1%	0%
CCOC(=O)N1CCN(C(=O)c2sc3nc(-c4ccc(F)cc4)cn3c2C)CC1	5	-2%	15	16%[38.3 µM]	1%	-2%
COc1ccccc1N1CCN(/N=C/c2cccc(O)c2)CC1	/	/	/	13%	?	/
Cc1ccc(C(=O)c2ccc(C)cc2)cc1	/	/	/	4%	?	/
Cc1ccc(S(=O)(=O)CCC(=O)OCc2ccc(S(=O)(=O)C(C)C)cc2)cc1	/	/	/	10%	2.5µM*	/
O=C(NC1CCCCCC1)C(=S)N1CCOCC1	/	/	/	4%	10µM*	/
CC1CCCCC1NC(=O)C1CCN(C(=O)NC2CCCCC2)CC1 (stereo not drawn)	2	-12%	?	17%[38.3 µM]	-2%	1%
COC(=O)C1=C(C)NC(=O)NC1c1ccc(-c2ccc(F)cc2)o1 (stereo not drawn)	/	/	/	-3%	-8%	/
CN(C)Cc1ccccc1-c1cncnc1NCc1ccccc1	/	?	/	9%	?	-2%
CCN(CC)c1ccc(C=Nc2ccc(C#N)cc2)c(O)c1	3	28µM*	26	-21%[38.3 µM]	35µM*	-27%
Cc1nc2ccc(NC(=O)Nc3ccnc4cccnc34)cc2o1	-2	-1%	/	5%	?	-4%
CCOC(=O)N1CCN(S(=O)(=O)c2ccc(OCC(=O)OC)cc2)CC1	-5	1%	24	17%[38.3 µM]	10%	0%
Cc1cc(C)c(S(=O)(=O)N2CCCOC2CNC(=O)C(=O)NCc2cccs2)c(C)c1 (stereo not drawn)	/	-12%	10	8%	4%	2%
O=C(NC1CCCC1)C(c1ccncc1)N(Cc1ccccc1)C(=O)c1ccc(-c2ccccc2)[nH]1 (stereo not drawn)	/	-20%	?	8%	22µM*	2%
Cc1cc(C)c(C#N)c(SCC(=O)c2cccs2)n1	2	16µM*	?	31%[38.3 µM]	?	1%
COc1ccc(C2C(C#N)=C(N)Nc3onc(C(C)(C)C)c32)c(OC)c1 (stereo not drawn)	/	-6%	?	3%	13%	0%
CCc1c(C)[nH]n(-c2nc(-c3cccc([N+](=O)[O-])c3)cs2)c1=O	/	-17%	-15	19%	14µM*	-4%
C[C@]12CC[C@H]3c4ccc(O)cc4CC[C@@H]3[C@H]1CC[C@@H]2OC(=O)CCc1ccccc1	/	-10%	/	-1%	-1%[13.5 µM]	-1%[11.4 µM]
CC1=C(C(=O)OCC2CCCO2)C(c2ccc(C)o2)C2=C(CC(c3ccc(F)cc3)CC2=O)N1 (stereo not drawn)	10	-11%	8	12%[38.3 µM]	?	-2%
CCOc1cc(C(=O)NC(=S)Nn2cnnc2)cc(OCC)c1OCC	/	/	/	-1%	11µM*	/
Cc1ccc(N2C(=O)CC(N(CCc3ccccc3)C(=S)Nc3ccc(N(C)C)cc3)C2=O)cc1 (stereo not drawn)	3	-15%	34	-7%[38.3 µM]	28µM*	5%
COc1cccc(Cn2c(=O)c(CCc3ccccc3)nc3cnc(N4CCOCC4)nc32)c1	/	/	/	11%	?	/
Cc1cc(OCC(=O)C(C)(C)C)c2c(C)c(C)c(=O)oc2c1	5	10%	-100*	-1%[38.3 µM]	?	-2%
CCOc1ccc(S(=O)(=O)NN=C2CCN(C(C)=O)CC2)cc1	/	/	/	-13%	7.9µM*	/
NS(=O)(=O)c1ccc(NC(=O)c2ccc(-c3ccccc3)cc2)cc1	/	/	/	8.9µM*	-8%	/
SMILES	IMPase cell inh	HPGD block	PNC assembly inh	IMPase Li inh	ALDH1A1 block	ALOX12 inhib
Cc1cc(C(F)(F)F)nn1Cc1n[nH]c(=S)n1Cc1ccccc1	4	?	-100*	6%	-12%	-7%
N#Cc1cc(-c2ccc(Cl)cc2)cnc1Sc1ccc(F)cc1	0	?	-14	25µM*	?	-1%
CCc1cc2c(=O)n(Cc3ccco3)c(SCC(=O)N(C)C3CCS(=O)(=O)C3)nc2s1 (stereo not drawn)	/	/	/	25%	10µM*	/
O=C(CN1C(=O)NC2(CCCCCCC2)C1=O)NCc1ccc2c(c1)OCO2	6	32µM*	-19	5%[38.3 µM]	-1%	-1%
CC(C)(C)NC(=O)CC(c1ccccc1)c1ccccc1O (stereo not drawn)	4	-23%	-15	5%[38.3 µM]	-2%	-8%
Cc1ccc(S(=O)(=O)N(C)c2ccc(C(=O)N3CCCCC3)cc2)cc1	2	0.4µM*	39	29%[38.3 µM]	-7%	-5%
O=C(CNCC1CCCO1)Nc1ccccc1-n1cccc1 (stereo not drawn)	-7	-3%	?	-7%	?	-3%
Cc1csc(=Nc2ccccc2)n1Cc1ccco1	/	/	/	26%	15µM*	/
O=C1Nc2ccccc2N(O)N1c1ccc(S(=O)(=O)N2CCCCCC2)cc1	/	0%	-82*	1%	2%	-1%
Cc1cccc(NNC(N)=S)c1C	/	/	/	-5%	13µM*	/
Cc1cnc(CNc2cc(-c3ccccc3C)ncn2)cn1	/	/	/	9%	-4%	/
O=C(NCc1ccc2c(c1)OCO2)c1ccc(N2CCCCCC2)c([N+](=O)[O-])c1	2	14µM*	-6	6%	10µM*	-2%
CCOC(=O)N1CCN(c2ccc(C(F)(F)F)cn2)CC1	/	?	?	2%	6%	1%
COc1ccc(NC(=O)COC(=O)c2ccc(S(=O)(=O)N(C)c3ccccc3OC)cc2)c(OC)c1	/	/	/	13%	7.1µM*	/
Cc1ccc(/C=N/N2CCN(c3ccc(Cl)cc3)CC2)o1	-1	-3%	-16	-2%[38.3 µM]	1%	-12%
CC1=NN(c2ccccc2)C(=O)/C1=C\c1ccc(Oc2ccc([N+](=O)[O-])cc2[N+](=O)[O-])cc1	-8	8.9µM*	?	6%	8.9µM*	-5%
CCOC(=O)C1=C(c2ccccc2)N=c2s/c(=C\c3cccc(O)c3)c(=O)n2C1c1cccs1 (stereo not drawn)	-15	-9%	10	-6%[38.3 µM]	-4%	-5%
COc1ccc(C)cc1NC(=O)C(=O)NCc1ccncc1	1	/	?	/	18µM*	-3%
COc1ccccc1CN1CC(C(=O)N2CCN(c3ccc(F)cc3)CC2)CC1=O (stereo not drawn)	1	-12%	-99*	31%[38.3 µM]	?	-3%

Screening results deposited in PubChem BioAssay by National Center for Advancing Translational Sciences (NCATS).
